37 compounds from the supplement of paper PMC12339681 can be followed below.

Where a name gives a salt, the structure may show the parent alone.

The subject of this assay is PBMC-derived induced microglia-like cells (piMGLC). Put plainly: synaptosome phagocytic index relative to DMSO control (fraction of DMSO); higher = more phagocytosis. Particulars: concentration: 10 uM (2 uM for compounds listed in Table S2); pretreatment time: 24 h; assay time: 3 h.
Regarding `O=c1c(-c2ccc(O)cc2)coc2cc(O)cc(O)c12` [Genistein], the synaptosome phagocytic index came to 0.792.

`C[N+](C)(C)CCOP(=O)([O-])OC[C@H](O)CO` [sn-Glycero-3-phosphocholine]: the synaptosome phagocytic index is 0.483.

With `CC(=O)OCC(=O)[C@@]1(O)[C@H](C)C[C@H]2[C@@H]3CCC4=CC(=O)C=C[C@]4(C)[C@@]3(F)[C@@H](O)C[C@@]21C` [Dexamethasone_acetate], the synaptosome phagocytic index came out at 0.776.

Take `C[C@@H](Nc1nc(N[C@H](C)C(F)(F)F)nc(-c2cccc(Cl)n2)n1)C(F)(F)F` [Vorasidenib]: the synaptosome phagocytic index is 0.481.

As for `COc1c(N2CCNC(C)C2)c(F)cc2c(=O)c(C(=O)O)cn(C3CC3)c12` (configuration not stated) [Gatifloxacin], the synaptosome phagocytic index turned out to be 0.702.

`CS(=O)(=O)CCNCc1ccc(-c2ccc3ncnc(Nc4ccc(OCc5cccc(F)c5)c(Cl)c4)c3c2)o1` [Lapatinib]: the synaptosome phagocytic index worked out at 0.0755.

For `CN1C(=O)OC(C)(C)C1=O` [Trimethadione], the synaptosome phagocytic index amounted to 0.751.

In the case of `Clc1ccc2c(c1)C(N1CCNCC1)=Nc1ccccc1O2` [Amoxapine], the synaptosome phagocytic index is 0.463.

For `N[C@@H](CC(=O)O)C(=O)O` [L-Aspartic_acid], the synaptosome phagocytic index stood at 0.871.

Turning to `Cc1nc(N)nc(N)c1-c1ccc(Cl)c(Cl)c1` [Metoprine], the synaptosome phagocytic index turned out to be 1.25.

Regarding `COc1ccc(C[C@@H]2c3cc(OC)c(OC)cc3CC[N@+]2(C)CCC(=O)OCCCCCOC(=O)CC[N@@+]2(C)CCc3cc(OC)c(OC)cc3[C@H]2Cc2ccc(OC)c(OC)c2)cc1OC` [Cisatracurium_(besylate)], the synaptosome phagocytic index came out at 0.726.

Consider `COc1ccc2[nH]cc(CCNC(C)=O)c2c1` [Melatonin], for which the synaptosome phagocytic index was 0.577.

Regarding `CN(C)C(=N)NC(=N)N` [Metformin_(hydrochloride)], the synaptosome phagocytic index was 0.668.

`NC(=O)N1c2ccccc2CC(=O)c2ccccc21` [Oxcarbazepine]: the synaptosome phagocytic index worked out at 0.693.

As to `Cc1cc(C)cc(OCC2CNC(=O)O2)c1` (configuration not stated) [Metaxalone], the synaptosome phagocytic index was found to be 0.757.

For the compound `C[C@@H]1O[C@@H]1P(=O)(O)O` [Fosfomycin_(calcium)], the synaptosome phagocytic index was determined as 0.946.

For the compound `CCn1ncc2c(NC3CCOCC3)c(-c3nnc(Cc4sc(C)nc4C)o3)cnc21`, the synaptosome phagocytic index was found to be 0.266.

Turning to `O=c1[nH]c2cc(Cl)ccc2c(O)c1-c1cccc(Oc2ccccc2)c1`, the synaptosome phagocytic index was 1.18.

For the compound `O=C(c1ccc(Cl)cc1)N(Cc1ccccc1)C1CCCCC1`, the synaptosome phagocytic index stood at 0.616.

Consider `CCC(=N\O)/C(C)=C/c1ccc(F)cc1`, for which the synaptosome phagocytic index is 0.93.

As for `O=C(NCc1ccc(F)cc1)N1CCN2C(=O)OC(c3ccccc3)(c3ccccc3)C2C1` (configuration not stated), the synaptosome phagocytic index is 0.552.

For the compound `O=C1CCC(N2C(=O)c3ccccc3C2=O)C(=O)N1` (configuration not stated) [Thalidomide], the synaptosome phagocytic index amounted to 0.811.

For `NCC(=O)CCC(=O)O` [5-Aminolevulinic_acid_(hydrochloride)], the synaptosome phagocytic index stood at 0.444.

With `C[C@@H]1CN(C(=O)[C@@H]2CN(C(C)(C)C)C[C@H]2c2ccc(F)cc2F)C[C@H](C)[C@@]1(O)c1ccccc1`, the synaptosome phagocytic index was determined as 0.704.

For `CC1CCN(CC[C@H]2CCCN2S(=O)(=O)c2cccc(O)c2)CC1`, the synaptosome phagocytic index was found to be 0.817.

For the compound `CC1=C(/C=C/C(C)=C/C=C/C(C)=C/C(=O)O)C(C)(C)CCC1` [Retinoic_acid], the synaptosome phagocytic index was found to be 0.339.

On to `CCN1CCN(C(=O)N[C@@H](C(=O)N[C@@H]2C(=O)N3[C@@H]2SC(C)(C)[C@@H]3C(=O)O)c2ccccc2)C(=O)C1=O` [Piperacillin_(sodium)], for which the synaptosome phagocytic index is 1.13.

In the case of `COc1ccc2c3c1O[C@H]1C[C@@H](O)C=C[C@@]31CCN(C)C2` [Galanthamine], the synaptosome phagocytic index was 0.617.

Take `CN1CC[C@H](c2c(O)cc(O)c3c(=O)cc(-c4ccccc4Cl)oc23)[C@H](O)C1` [Flavopiridol_(Hydrochloride)]: the synaptosome phagocytic index is 0.995.

For the compound `C#Cc1cccc(Nc2ncnc3cc(OCCOC)c(OCCOC)cc23)c1` [Erlotinib], the synaptosome phagocytic index stood at 0.798.

`OCCN1CCN(CCCN2c3ccccc3Sc3ccc(Cl)cc32)CC1` [Perphenazine]: the synaptosome phagocytic index was 0.197.

As to `Fc1ccc(-c2ccc3c(c2)[nH]c2ccncc23)cn1`, the synaptosome phagocytic index is 0.711.

Turning to `C#CCNS(=O)(=O)c1ccc(CCN(Cc2cc(Cl)ccc2OCCC)C(=O)Cc2ccsc2)cc1`, the synaptosome phagocytic index was found to be 0.54.

For the compound `C[C@@]1(c2cc(NC(=O)c3ccc(C#N)cn3)ccc2F)C=CSC(N)=N1` [Atabecestat], the synaptosome phagocytic index is 0.547.

Turning to `Cc1ccc(Nc2nccc(N(C)c3ccc4c(C)n(C)nc4c3)n2)cc1S(N)(=O)=O` [Pazopanib], the synaptosome phagocytic index came out at 0.785.

Regarding `CCc1nn(CCCN2CCN(c3cccc(Cl)c3)CC2)c(=O)n1CCOc1ccccc1` [Nefazodone_(hydrochloride)], the synaptosome phagocytic index was determined as 1.37.

Take `N[C@H](C(=O)O)[C@@H]1CC(Cl)=NO1` [Acivicin]: the synaptosome phagocytic index came to 0.68.
